Results on 20 compounds are retold here after PubChem BioAssay (EPA / NIEHS).

In assay [1] the target is Cellular tumor antigen p53 (Homo sapiens) (UniProt P04637). Put plainly: TOX21_p53_BLA_p3_ratio: Tox21 HCT-116 p53 Agonism Beta-lactamase Assay, Ratio, Phase 3 (AID 2283596). Put shortly:
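HCT116 p53-bla cells (4000/well) given compound in DMSO (217-fold dilution) after 5 h, incubated 16 h at 37C. CCF4-AM substrate 2 h at room temperature; 460/530 nm emission ratio, gain fitted against DMSO.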

Assay [2] is described as follows: TOX21_p53_BLA_p4_viability: Viability Assessment in the Tox21 HCT-116 p53 Agonism Beta-lactamase Assay, Phase 4 (AID 2283597).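 Also: hits lower the luminescence signal meaning cytotoxicity.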 Put shortly:
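Luminescent ATP readout (CellTiter-Glo, 30 min, room temperature) in the same wells as the p53 bla ratio. HCT116 cells were treated for 16 h at 37C with DMSO-dissolved compounds.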

The target of assay [3] is Cellular tumor antigen p53 (Homo sapiens) (UniProt P04637). Put plainly: TOX21_p53_BLA_p5_ratio: Tox21 HCT-116 p53 Agonism Beta-lactamase Assay, Ratio, Phase 5 (AID 2283599). Put shortly:
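HCT-116 p53-bla cells (4000/well) plated 5 h, dosed with compound (217-fold DMSO dilution) for 16 h at 37 C; CCF4-AM substrate 2 h at room temperature. Activity is the 460/530 nm emission ratio (405 nm excitation), fitted in gain-of-signal direction versus DMSO.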

Assay [4] can be described thus: TOX21_p53_BLA_p5_viability: Viability Assessment in the Tox21 HCT-116 p53 Agonism Beta-lactamase Assay, Phase 5 (AID 2283600). Put shortly: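 Seeded cells (4000/well) settle 5 h before compound addition. Plates then incubate 16 h at 37C, receive FRET substrate for 2 h, and finally CellTiter-Glo, with luminescence measured after a 30 min room-temperature incubation.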

Assay [5] has as its target Cellular tumor antigen p53 (Homo sapiens) (UniProt P04637). Put plainly: TOX21_p53_BLA_p4_ratio: Tox21 HCT-116 p53 Agonism Beta-lactamase Assay, Ratio, Phase 4 (AID 2283601). Put shortly: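 HCT-116 p53 beta-lactamase reporter cells (4000/well) preincubated 5 h, then compound (217-fold dilution of DMSO stock) for 16 h at 37C. CCF4-AM substrate added 2 h at room temperature; 460/530 nm emission ratio fitted upward versus DMSO.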

Assay [6] can be described thus: Tanguay_ZF_120hpf_MORT_legacy: (Legacy) Oregon State University Tanguay Lab 120 Hour Post-fertilization zebrafish Assay for Mortality (AID 2283633).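 As to AC50: fitted as increase in binary mortality versus DMSO negative control.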 Put shortly:
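Single dechorionated Tropical 5D embryos were held with test chemical (0.64% DMSO final) from 6 to 120 hpf at 28C under foil. Deaths at 24 or 120 hpf were recorded as binary calls, analysed for increase over DMSO controls.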

Assay [7] in a line: Tanguay_ZF_120hpf_YSE_legacy: (Legacy) Oregon State University Tanguay Lab 120 Hour Post-fertilization zebrafish Assay for Yolk Sac Edema (AID 2283634).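 As to AC50: actives raise the incidence of yolk sac edema above the DMSO baseline.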 Put shortly: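 Single dechorionated embryos were held in sealed plates at 28C with test chemical (0.64% DMSO final) from 6 hpf until 120 hpf. Edema of the yolk sac was then recorded as a binary endpoint; non-mortality endpoints were skipped for dead embryos.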

The nature of assay [8]: Tanguay_ZF_120hpf_AXIS_legacy: (Legacy) Oregon State University Tanguay Lab 120 Hour Post-fertilization zebrafish Assay for Body Axis Malformation (AID 2283635).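 As to AC50: potency for an increased fraction of larvae scored with body axis malformation.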 Put shortly: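 Each dechorionated embryo was exposed alone from 6 hpf, with DMSO at 0.64% (vol/vol) and trimethyltin chloride 5 uM as positive control. Axis malformation was recorded at 120 hpf unless the embryo had died.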

Assay [9] can be described thus: Tanguay_ZF_120hpf_EYE_legacy: (Legacy) Oregon State University Tanguay Lab 120 Hour Post-fertilization zebrafish Assay for Eye Malformation (AID 2283636).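 Also: binary presence or absence of eye malformation scored by brightfield in 120 hpf larvae.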 Put shortly: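 Dechorionated Tropical 5D zebrafish embryos, one per well from 6 hpf, static exposure to 120 hpf at 28C, 0.64% DMSO. Eye malformation scored present/absent by brightfield; dead embryos not scored.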

Assay [10] can be described thus: Tanguay_ZF_120hpf_SNOU_legacy: (Legacy) Oregon State University Tanguay Lab 120 Hour Post-fertilization zebrafish Assay for Snout Malformation (AID 2283637). Put shortly:
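Dechorionated tropical 5D wild-type zebrafish embryos exposed statically from 6 to 120 hpf at 28C, one per well, in 0.64% DMSO. Snout malformation scored as present/absent by brightfield at 120 hpf; dead embryos not scored.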

Inconclusive results are not listed. Activity calls are given as the source filed them. The calls were made as follows: active = hit-call score of the fitted dose curve at least 0.9, where 1 is the maximum; inconclusive = response in the unintended direction; inactive = score below 0.9.

Chain of Cellular tumor antigen p53 (Homo sapiens) (P04637 whole entry, looked up): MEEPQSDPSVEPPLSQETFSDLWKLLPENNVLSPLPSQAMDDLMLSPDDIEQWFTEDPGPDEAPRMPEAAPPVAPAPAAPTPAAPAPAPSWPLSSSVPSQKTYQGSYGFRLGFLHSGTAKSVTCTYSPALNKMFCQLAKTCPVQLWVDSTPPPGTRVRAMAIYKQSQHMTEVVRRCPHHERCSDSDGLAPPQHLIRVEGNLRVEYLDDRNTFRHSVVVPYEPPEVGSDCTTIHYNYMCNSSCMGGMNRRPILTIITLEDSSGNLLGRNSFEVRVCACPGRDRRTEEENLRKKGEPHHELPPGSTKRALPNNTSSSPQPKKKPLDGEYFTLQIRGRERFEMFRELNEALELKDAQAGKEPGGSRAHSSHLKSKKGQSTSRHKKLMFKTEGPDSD

With `CN(C)C(=O)Nc1cccc(C(F)(F)F)c1`, the result in [1], in [2], in assay [3], in assay [4], in assay [5] and in [6] was inactive. In addition, the call in [7], in [8], in assay [9] and in [10] was inactive.

With `CC[C@H](C)[C@H]1O[C@]2(C=C[C@@H]1C)C[C@@H]1C[C@@H](C/C=C(\C)[C@@H](O[C@H]3C[C@H](OC)[C@@H](O[C@H]4C[C@H](OC)[C@@H](NC)[C@H](C)O4)[C@H](C)O3)[C@@H](C)/C=C/C=C3\CO[C@@H]4[C@H](O)C(C)=C[C@@H](C(=O)O1)[C@]34O)O2`, the AC50 (in general, the midpoint of the concentration-response curve, whichever way the signal moves) in [1] was 54.1 µM (active); in assay [2], 8.89 µM (active); in assay [3], 56.9 µM (active); in [4], 14.9 µM (active); in assay [5], 32.7 µM (active); in assay [6] it was 5.52 µM (active). In addition, the AC50 in [7] was 0.247 µM (active). The call in assay [8], in assay [9] and in [10] was inactive.

As for `Cc1cc(C2CC2)nc(Nc2ccccc2)n1`, the result in [1], in assay [3], in assay [4], in assay [8], in [9] and in assay [10] was inactive. In addition, the AC50 was 64.9 µM (active) in assay [2] and 72.6 µM (active) in [5].

Regarding `COP(=O)(OC)SCn1c(=O)oc2cc(Cl)cnc21`, the AC50 in assay [1] was 49.1 µM (active); in [3] it was 73.7 µM (active); in [7] it was 44 µM (active); in assay [9], 15.3 µM (active); in assay [10] it was 47.5 µM (active). The compound was called inactive in [2], in assay [4], in assay [5] and in [8].

Turning to `CCOP(=S)(OCC)SCCSCC`, the result in assay [1], in assay [2], in [3], in assay [4], in [5] and in assay [7] was inactive. In addition, the compound was classed as inactive in [8], in assay [9] and in assay [10].

For `CCCSP(=O)(OCC)Oc1ccc(Br)cc1Cl` (configuration not stated), the result in assay [1], in assay [2], in [3], in assay [4], in [5] and in assay [6] was inactive. Moreover, the result in assay [7], in [8] and in [10] was inactive.

On to `Nc1c(Cl)cc([N+](=O)[O-])cc1Cl`, for which the AC50 in assay [7] is 33 µM (active); in assay [8] it was 40.4 µM (active); in assay [9], 9.62 µM (active); in assay [10] it was 31.1 µM (active).

For `COc1ccc(C(=CC(=O)N2CCOCC2)c2ccc(Cl)cc2)cc1OC`, the result in assay [1], in assay [2], in assay [4], in [5] and in assay [6] was inactive. In addition, the AC50 in [7] is 48.3 µM (active); in assay [8], 9.11 µM (active); in assay [9] it was 16.4 µM (active); in assay [10], 35.4 µM (active).

As for `CC1=NNC(=O)N(/N=C/c2cccnc2)C1`, the result in assay [1], in assay [2], in assay [4], in assay [5], in assay [7] and in [8] was inactive. Moreover, the compound was classed as inactive in [9] and in [10].

In the case of `CCCCOC(=O)[C@@H](C)Oc1ccc(Oc2ccc(C#N)cc2F)cc1`, the outcome in assay [2], in assay [3], in assay [5], in assay [7], in assay [8] and in [9] was inactive. Besides, the compound was classed as inactive in assay [10].

With `CCc1cnc(C2=NC(C)(C(C)C)C(=O)N2)c(C(=O)O)c1` (configuration not stated), the compound was called inactive in assay [6], in assay [7], in [8], in assay [9] and in assay [10].

For `CCOP(=S)(Oc1cnc(C(C)(C)C)nc1)OC(C)C` (configuration not stated), the result in assay [2], in assay [4], in assay [5], in assay [6], in assay [7] and in assay [8] was inactive. The compound was called inactive in assay [9] and in assay [10].

For the compound `O=[N+]([O-])c1cc(C(F)(F)F)c(Cl)c([N+](=O)[O-])c1Nc1ncc(C(F)(F)F)cc1Cl`, the call in assay [6], in [7], in assay [8] and in assay [10] was inactive.

In the case of `C=C(C)[C@H]1Cc2c(ccc3c2O[C@@H]2COc4cc(OC)c(OC)cc4[C@@H]2C3=O)O1`, the compound was called inactive in [7], in [8], in [9] and in [10].

Take `CCC(=NOC/C=C/Cl)C1=C(O)CC(C2CCOCC2)CC1=O` (configuration not stated): the outcome in assay [4], in assay [5], in assay [7], in assay [8], in [9] and in [10] was inactive.

Take `CC(COc1ccc(Oc2ccccc2)cc1)Oc1ccccn1` (configuration not stated): the result in assay [2], in [3], in assay [5], in assay [8] and in assay [10] was inactive.

Take `CCc1cccc(CC)c1N(COC)C(=O)CCl`: the AC50 in assay [6] was 13.4 µM (active). Also, the compound was classed as inactive in assay [7], in [8], in [9] and in assay [10].

In the case of `CNC(=O)Oc1cccc2c1OC(C)(C)O2`, the result in assay [1], in assay [2], in assay [3], in assay [5], in assay [6] and in [7] was inactive. The compound was called inactive in [8], in [9] and in assay [10].

As for `CNc1cnn(-c2cccc(C(F)(F)F)c2)c(=O)c1Cl`, the result in assay [1], in [3], in assay [7], in assay [8], in [9] and in [10] was inactive.

`CCOP(=S)(OCC)OC(Cl)C(Cl)(Cl)Cl` (configuration not stated): the outcome in assay [1], in assay [4], in assay [5], in assay [7], in assay [8] and in assay [9] was inactive. Also, in assay [10], the outcome was inactive.
